High-throughput results: PubChem, National Center for Advancing Translational Sciences (NCATS)
The entries come from a sample that favours hits as a whole.
Pf Dd2 inh – blocks in vitro growth of P. falciparum Dd2. P. falciparum Dd2 growth, SYBR Green, 72 h. Potency, µM (highest dose often 28.9 µM), for the others: at the highest dose activity, negative = inhibition, most hits filed as inhibitors. 120,000 tested, 4.3% active. AID 1347417; active = well fitted inhibition curve with a large enough effect;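 also: plate controls were DMSO vehicle for no effect and reference drug for full effect; nearly all actives have a fitted effect of over 65% in size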
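Readout: SYBR Green fluorescence, 485 nm excitation, 535 nm emission, after ~16 h lysis at 37C. Before that, Dd2-infected red cells (2.5% hematocrit) grew 72 h with compound, 29 uM top final concentration.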
* hit, by the source's call; i = inactive; [ ] = dose if it differs, or a comment. Potency is read from the fitted curve at half-maximal effect.

SMILES	Pf Dd2 inh
c1cc(-c2ncon2)cc(N2CCc3nc[nH]c3C2)n1	-6%
C[S+](=O)([O-])N1Cc2ccccc2CC2(CCCN2Cc2ccccc2)C1 (stereo not drawn)	-26%
COC(=O)c1ccccc1NC(=O)c1cc2c(-c3ccc(OC)c(OC)c3)nn(C)c2s1	14%
Cc1cc(C(=O)N2c3ccccc3CC2c2nnc(C(C)C)o2)nn1C (stereo not drawn)	i
Cc1nc2ccccc2n1Cc1cc(C(=O)N2CCCC2)no1	0%
CCCn1ccc2oc(C)c(C(=O)N3CCN(c4ccc(OC)cc4)CC3)c2c1=O	-4%
O=C(O)C[C@@H]1CCN(Cc2c[nH]c3ccccc23)C[C@@H]1CCN1C[C@@H]2C[C@H](C1)c1cccc(=O)n1C2	i
O=C(NCc1ccco1)c1ccc2c(c1)N(Cc1ccc(Cl)cc1)C(=O)c1ccccc1S2	-7%
C#CCNC(=O)c1nc(-c2cccnc2)c2cnccn12	i
CC(C)(C)C1CCc2c(sc(NC(=O)c3ccco3)c2C(=O)Nc2ccccc2Cl)C1 (stereo not drawn)	56%
COc1ccc(CN2C[C@H](O)C[C@H]2c2nc(-c3ccc(C)c(F)c3)no2)cc1	-6%[44.1 µM]
CC1CN(C(=O)N2CCC(C(=O)NCc3cccs3)CC2)c2cc(Cl)ccc2O1 (stereo not drawn)	-18%
CN(C)c1ccc2nnc(-c3cc(C(=O)N(C)c4ccccc4)ccn3)n2n1	-17%[44.1 µM]
C=CCN(Cc1ccccc1OC)C(=O)c1cnc2ccccn12	-16%
CC(=O)c1c(C)nn(CC(=O)N2CCN(c3ccnc(C)c3)CC2)c1C	6%
CN1C[C@@H](NS(=O)(=O)Cc2ccccc2)C[C@H]1c1nc(Cc2ccccc2)no1	i
COc1ccc(-c2noc([C@@H]3CCCN3C(=O)c3cc(Cl)ccc3OC)n2)cc1	-9%
COc1cccc(N2C(=O)NC(=NC3CCCCC3)C23CCCN(Cc2ccsc2)C3)c1 (stereo not drawn)	11µM*
c1cc(Cn2ccc3c(N4CCOCC4)nc(-c4cn[nH]c4)cc32)ccn1	3%[44.1 µM]
COc1cccc(-c2cc(C3CCN(C(=O)Nc4cccc(Cl)c4C)CC3)[nH]n2)c1	i
COc1ccccc1CN1CCc2nc(C(=O)Nc3ccccc3)oc2CC1	11µM*
c1ccc(-c2ccc(CN3CCCC3)cc2)c(CN2CCOCC2)c1	8.9µM*
C[C@H](C(=O)N1CCCC1)C1CC[C@@]2(C)Cc3sc(CS(=O)(=O)C(C)(C)C)nc3[C@@H](C)[C@@H]2[C@H]1O (stereo partly drawn)	-20%
NCCCC(=O)N1CCCC2(Cc3ccccc3CN2C(=O)c2ccccc2)C1 (stereo not drawn)	7%
O=C(COc1ccccc1)N1CCC(N2CC3CC(C2)[C@H]2CCCC(=O)N2C3)CC1 (stereo partly drawn)	-4%
SMILES	Pf Dd2 inh
CCNC(=O)N1CCc2c(c(-c3nncn3-c3ccccc3)nn2C)C1	8%
CCc1ccc(C(=O)N2CCC([C@@H]3CNC[C@H]3CO)CC2)cc1	-6%
CC(C)OCCCN1C(=O)c2[nH]nc(-c3ccccc3O)c2C1c1cccc(OCc2ccccc2)c1 (stereo not drawn)	5.6µM*
CCOc1ccccc1C(=O)N[C@@H]1CN(Cc2cccnc2)C[C@H]1CN(C)C	-37%
COc1ccc(F)c(CN2CCCC(O)(CN3CCC(C(N)=O)CC3)C2=O)c1 (stereo not drawn)	-9%
COc1ccccc1C(=O)N1CCCCCC1CN1CCOCC1 (stereo not drawn)	3%
O=C(c1nc(-c2ccc(Cl)cc2Cl)c2ccccn12)N1CCCC1	-15%
O=C(NCCc1ccc(Cl)cc1)c1nc(-c2ccc(F)cc2)c2ccccn12	11%
CNCC(=O)N1CCC(n2nccc2NC(=O)Nc2ccccc2Cl)CC1	-5%
CC1=C[C@@H](CN2CCN(c3cnccn3)CC2)[C@H](C(C)C)C[C@H]1Cc1nnc(-c2ccc([N+](=O)[O-])cc2)o1	i
CCC1c2nccn2CCCN1C(=O)Cc1c(C)noc1C (stereo not drawn)	-13%
CCC(Sc1nc2cc3c(cc2c(=O)n1CCCC(=O)NCc1ccc(OC)cc1)OCO3)C(=O)NCCCOC (stereo not drawn)	i
CNC(=O)CN(C)Cc1cc(Cl)ccc1OCC(O)CN1CCCCCC1 (stereo not drawn)	2.8µM*
Cc1cc(C)cc(NC(=O)CSc2nc3c([nH]c4ccccc43)c(=O)n2-c2ccc(F)cc2)c1	10µM*
CCOc1ccccc1C(=O)N[C@@H]1CN(Cc2ccncc2)C[C@H]1CN(C)C	5µM*
COCC1CCN(C(=O)c2coc(COc3cccc(F)c3)n2)C1 (stereo not drawn)	-2%
O=C(NC1CCCC1)c1ccc2c(c1)N(Cc1ccc(C(F)(F)F)cc1)C(=O)c1ccccc1S2	13µM*
O=C(Cc1ccc(Cl)cc1)N1CCC(n2cc(-c3nc(-c4ccccc4)no3)nn2)CC1	2µM*
CN(C)C(=O)c1cccnc1OC1CCN(S(=O)(=O)c2cc(F)cc(F)c2)C1 (stereo not drawn)	4%
CCCCNc1ccc(-c2nc(-c3ccco3)no2)cc1[N+](=O)[O-]	14%
COc1ccc(CN2CCN(C3CCN(c4ccccc4)CC3)CC2CCO)cc1C (stereo not drawn)	11µM*
CC(C)CCNc1nc(Nc2ccccc2)c2cnn(C)c2n1	10µM*
Cc1ccc(CN2C(=O)c3ccccc3Sc3ccc(C(=O)NCCCN4CCOCC4)cc32)cc1	i
COC(=O)c1cccc(OCCn2ccnc2-c2nc[nH]c2C)c1	-7%
CCOc1ccccc1NC(=O)CSc1nc2cc(OC)c(OC)cc2c2nc(-c3ccccc3)nn12	-1%
SMILES	Pf Dd2 inh
Cc1nc(-c2c3n(c(=O)n(CC(=O)Nc4cccc(F)c4)c2=O)CCCCC3)no1	8%
Cc1ncsc1C(=O)N1CCC(C(=O)O)(n2ccc(-c3ccco3)n2)CC1	-6%
CCS(=O)(=O)N1CC(F)(F)C[C@H]1c1nc(-c2cccnc2)no1	i
CN1C(=O)c2ccccc2Sc2ccc(NC(=O)N3CCN(c4ccc(F)cc4)CC3)cc21	7.9µM*
CCc1nc(-c2c3n(c(=O)n(CC(=O)Nc4cc(C)ccc4C)c2=O)CCCCC3)no1	i
CN1CC(=O)N(c2ccc(Cl)cc2)Cc2c1ncnc2N1CCC(c2ccccc2)CC1	-10%
O=C(NCc1ccc(F)cc1)C1CN(c2ccc(Cl)cc2)C(=O)N1 (stereo not drawn)	15%
Cc1nc(N2CCC(NC(=O)c3nccc4ccccc34)CC2)cc(C(F)(F)F)n1	-17%
CCCn1nccc1S(=O)(=O)N[C@@H]1CCOC[C@H]1Oc1ccccn1	-5%
COc1ccc(CCNC(=O)c2ccc3c(c2)N(Cc2ccccc2)C(=O)c2ccccc2S3=O)cc1OC (stereo not drawn)	i
CCn1cc(S(=O)(=O)c2cccc(Cl)c2)c(=O)c2cc(F)c(N3CCC(C)CC3)cc21	i
O=C1CC(c2ccccc2)N(C(=O)CNS(=O)(=O)c2cccnc2)CCCCCCN1 (stereo not drawn)	i
Cc1nn2c(c1-c1ccccc1Oc1ccccc1)N(C(=O)Cc1ccc(O)cc1)CCC2	8.9µM*
COc1ccccc1N1CCCc2ncc(C(=O)N3CC[S+](=O)([O-])CC3)cc21	58%[44.1 µM]
Cc1cc(=O)oc2c3c(ccc12)OCN(Cc1ccc(Cl)cc1)C3	5.6µM*
CCC(CC)NC(=O)CCC1CCN(C(=O)c2ccccc2Cl)CC1	-13%
